9 compounds from PubChem BioAssay (NCI) can be followed below.

Experiment in all cases: NCI-60 one-dose screen, 48 h (100 = growth as untreated, 0 = no growth, -100 = all killed)
For assay [1], the system named is HT29 colon. The following applies: 10 µM unless noted.
Assay [2] relates to SNB-75 CNS. The following applies: 10 µM unless noted.
Assay [3] deals with SNB-19 CNS. The following applies: 10 µM unless noted.
The test system of assay [4] is U251 CNS. The following applies: 10 µM unless noted.
The subject of assay [5] is PC-3 prostate. The note with it: 10 µM unless noted.
Assay [6] concerns UACC-62 melanoma. The following applies: 10 µM unless noted.
The subject of assay [7] is LOX IMVI melanoma. The note with it: 10 µM unless noted.
For assay [8], the system named is SK-MEL-28 melanoma. The note with it: 10 µM.
The subject of assay [9] is SK-MEL-2 melanoma. The note with it: 10 µM unless noted.
The subject of assay [10] is EKVX NSCLC. The following applies: 10 µM unless noted.
Assay [11] concerns SN12C renal. The following applies: 10 µM unless noted.
For assay [12], the system named is UO-31 renal. The note with it: 10 µM unless noted.
For assay [13], the system named is TK-10 renal. The note with it: 10 µM unless noted.
Assay [14] has as its system ACHN renal. The following applies: 10 µM unless noted.
Assay [15] deals with CAKI-1 renal. The note with it: 10 µM unless noted.
Assay [16] relates to A498 renal. The note with it: 10 µM unless noted.
Assay [17] relates to MOLT-4 leukemia. The following applies: 10 µM unless noted.
Assay [18] concerns SR leukemia. The note with it: 10 µM unless noted.
Assay [19] deals with CCRF-CEM leukemia. The following applies: 10 µM unless noted.

Each structure is given as a SMILES string. The panel holds about 83,000 compounds, 20% with a hit somewhere; the sample as a whole holds those more often.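 Activity criterion: percent growth below 10, measured after cells in 96-well plates were exposed to a single compound concentration for 48 hours.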 Unmarked numbers belong to inactive results. The source made the active and inactive calls.

`CC(=O)O[C@@H]1/C=C/C(=O)N[C@@H](C)CCC/C=C/[C@@H]2CCC[C@H]21`: the growth in assay [1] is 110%; in [2], 95%; in [3], 96.9%; in [4], 109%; in assay [5], 90.2%; in assay [6] it was 92.1%. Moreover, the growth in [7] was 105%; in assay [8], 129%; in [9], 119%; in [10] it was 116%; in assay [11], 102%; in [12], 93.7%. In addition, the growth in assay [13] is 112%; in assay [14], 112%; in assay [15], 98.9%; in [16] it was 121%; in [17], 93.6%; in assay [18], 87.4%.
Turning to `Clc1ccc(Nc2scc3[n+]2CCC3)cc1`, the growth is 106% in [1]; 94.3% in assay [2]; 98.4% in assay [3]; 98% in assay [4]; 89.2% in [5]; 87.3% in assay [6]. Further, the growth in assay [7] is 102%; in assay [8], 100%; in assay [9], 106%; in [10] it was 60.3%; in assay [11] it was 98.2%; in assay [12] it was 81.3%. Also, the growth in assay [13] is 111%; in assay [14], 104%; in [15] it was 84.8%; in [16] it was 82.5%; in assay [19], 95.8%; in assay [17], 94.6%. For the same compound, the growth in assay [18] was 113%.
For the compound `O=c1c2cc(F)ccc2sc2c(NCCCNCCO)nc3ccc(Cl)cc3c12`, the growth is -48.6% (active) in [1]; 46.1% in [2]; 76.5% in assay [3]; 33% in assay [4]; 50.7% in [5]; 91.6% in assay [6]. The growth was 14.6% in assay [7]; 99.9% in [8]; 105% in [9]; 88.8% in assay [10]; 67.4% in assay [11]; 58.5% in [12]. Also, the growth in assay [13] is 77.1%; in assay [14], 60.8%; in assay [15] it was 27.8%; in [16], 60.7%; in [19], 13.7%; in assay [17] it was 18.7%.
Take `O=C(Nc1ccc(Br)cc1F)c1cc(F)ccc1O`: the growth in [1] was 18%; in assay [2], -16.8% (active); in [3], 19.3%; in assay [4] it was 3.38% (active); in [5], 2.45% (active); in [6], -16.4% (active). For the same compound, the growth in assay [7] was 9.8% (active); in assay [8], 6.8% (active); in [9] it was -29.2% (active); in [10], 7.73% (active); in assay [11] it was 3.29% (active); in assay [12], 6.93% (active). In addition, the growth is 3.6% (active) in [13]; 1.78% (active) in assay [14]; -16.7% (active) in [15]; -68.8% (active) in assay [16]; 7.49% (active) in assay [19]; 0.344% (active) in [17].
Turning to `O=Cc1c(OCc2cnnn2CC(=O)Nc2ccc(Br)cc2)ccc2ccccc12`, the growth in assay [1] is 97.8%; in [2], 72.6%; in assay [3] it was 90.4%; in assay [4], 90.4%; in [5], 90.2%; in assay [6], 68.4%. In addition, the growth was 79.5% in assay [7]; 99.9% in [8]; 102% in assay [9]; 82.1% in assay [10]; 92.9% in [11]; 66.3% in assay [12]. For the same compound, the growth in assay [13] is 93.7%; in assay [14] it was 80.1%; in assay [15], 93.9%; in [16], 74.4%; in assay [19], 97.4%; in assay [17], 93.7%. In [18], the growth is 95.9%.
Turning to `COc1cc([C@@H]2NC(=O)NC(C)=C2C(=O)Nc2nc(-c3ccc(Cl)cc3)cs2)ccc1O`, the growth is 108% in assay [1]; 87.3% in assay [2]; 113% in assay [3]; 97.9% in [4]; 88.9% in assay [5]; 91.6% in assay [6]. The growth in assay [7] is 94.2%; in assay [8] it was 110%; in assay [9], 105%; in assay [10] it was 91.1%; in assay [11] it was 97.4%; in [12] it was 69%. Besides, the growth in [13] was 103%; in [14] it was 98.3%; in [15], 83%; in assay [16], 102%; in assay [19] it was 132%; in assay [17], 100%. For the same compound, the growth in assay [18] is 106%.
`CN1CCN(Cc2ccc(NC(=O)c3cncc(C#Cc4nc(N)nc5[nH]ncc45)c3)cc2C(F)(F)F)CC1`: the growth is 55.3% in [1]; 85% in assay [2]; 108% in assay [3]; 107% in assay [4]; 108% in assay [5]; 89.3% in assay [6]. For the same compound, the growth in assay [7] is 88.1%; in [8] it was 94.3%; in assay [9], 92.4%; in [10], 109%; in assay [11], 89.7%; in assay [12] it was 122%. Also, the growth is 126% in assay [13]; 99.8% in assay [14]; 66.5% in assay [15]; 102% in [16]; 5.35% (active) in assay [19]; 8.02% (active) in [17].
As for `O=c1oc2ccc(F)cc2c(=O)n1-c1ccc(Br)cc1F`, the growth in assay [1] was 32.6%; in assay [2] it was -15.7% (active); in [3], 17.1%; in [4] it was 2.06% (active); in assay [5], -2.97% (active); in assay [6], -6.65% (active). The growth in [7] is 13.5%; in assay [8], 11.1%; in [9], -30.2% (active); in assay [10] it was 7.09% (active); in assay [11], -4.08% (active); in assay [12] it was 5.26% (active). Further, the growth in [13] is 3.34% (active); in [14] it was 2.25% (active); in assay [15], -14.8% (active); in assay [16], -55.4% (active); in assay [19], 11.1%; in [17] it was -7.7% (active).
On to `Cn1cc([C@@H]2Nc3ccc4[nH]ncc4c3[C@H]3[C@H]4CCC(C4)[C@H]32)c(C(F)(F)F)n1`, for which the growth in [1] is 16%; in assay [2], 13.1%; in [3], 50.7%; in assay [4] it was 42.5%; in assay [5], 52.1%; in assay [6], 30.4%. The growth is 44.2% in assay [7]; 62% in assay [8]; 21.1% in assay [9]; 67.1% in [10]; 50.6% in [11]; 49.6% in assay [12]. Further, the growth is 65.6% in assay [13]; 50.5% in assay [14]; 35.3% in assay [15]; 8.35% (active) in [16]; 27.6% in assay [19]; 29.4% in assay [17].
